In the library only some 3.7% were active in any assay of this set; here they are far more common.
D3 ag: activates the human D3 dopamine receptor; P35462; D3R DiscoveRx beta-arrestin cells, luminescence, 90 min; max activation, %; actives 0.58% (n = 410,000); AID 652048; in the data active = max activation above about 30%
Target sequence (P35462 whole entry, looked up): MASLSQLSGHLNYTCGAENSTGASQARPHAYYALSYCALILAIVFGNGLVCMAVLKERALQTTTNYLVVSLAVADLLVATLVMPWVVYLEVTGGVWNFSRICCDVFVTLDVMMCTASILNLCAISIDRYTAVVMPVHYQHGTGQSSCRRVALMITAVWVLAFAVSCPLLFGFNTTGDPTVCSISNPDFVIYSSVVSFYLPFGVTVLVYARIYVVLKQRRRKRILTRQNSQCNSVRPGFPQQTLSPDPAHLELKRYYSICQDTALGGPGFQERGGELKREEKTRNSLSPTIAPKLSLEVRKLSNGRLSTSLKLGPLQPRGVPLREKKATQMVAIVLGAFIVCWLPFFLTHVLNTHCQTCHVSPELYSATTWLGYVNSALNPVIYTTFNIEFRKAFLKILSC
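Agonist-mode cell screen: cells plated at 1500/well and incubated overnight at 37 °C, then exposed to library compounds for 90 min at 37 °C. Detection reagent was added for 30–60 min at room temperature, and luminescence was read.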
BRCA1 expr up: increases BRCA1 expression; MCF7-BRCA1-FFLuc reporter, luminescence, 48 h; response scale: scaled: vehicle 0%, 10 µM genistein 100%; Potency, µM (doses to about 46.1 µM), usual class: activators; actives 1.1% (n = 380,000); note: nearly all actives have a fitted effect of over 80% in size
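First, MCF7-BRCA1-FFLuc cells (2000/well) attach for 2 h; next, compounds are pin-added and incubated 48 h at 37 °C; finally, luciferase reagent is added and luminescence read after 15 min.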
B2AR arrestin: agonists driving beta-arrestin recruitment to human beta2-adrenergic receptor. Potency, µM (top dose mostly 46.1 µM), hits mostly activators. AID 492947. beta-arrestin recruitment to beta2AR, cell-based reporter. P07550. actives 0.02% (n = 330,000); note: nearly all actives have a fitted effect of over 65% in size
RGS4 inhibitor: blocks human RGS4-accelerated GTP hydrolysis. P49798. Transcreener GDP fluorescence polarization, RGS4-accelerated GTP hydrolysis. Potency, µM (top dose mostly 114 µM), actives largely listed as inhibitors. actives 0.039% (n = 390,000); note: nearly all actives have a fitted effect of over 75% in size
Target sequence (P49798 whole entry, looked up): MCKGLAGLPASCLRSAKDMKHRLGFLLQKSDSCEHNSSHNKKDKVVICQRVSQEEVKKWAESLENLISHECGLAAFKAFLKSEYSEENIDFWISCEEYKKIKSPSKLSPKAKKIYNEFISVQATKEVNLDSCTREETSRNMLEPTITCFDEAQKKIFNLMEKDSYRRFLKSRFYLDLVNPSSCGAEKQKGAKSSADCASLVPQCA
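MLSMR compounds (23 nl, pin-transferred) preincubated 10 min at room temperature with a 500nM (2x) first reagent, then RGS4 at 900nM (2x) plus Transcreener GDP mix added; fluorescence polarization (620/688 nm) read before and after 90 min at 30 °C.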
D3 antag: D3 dopamine receptor (human) antagonism. P35462. D3R cells, DiscoveRx beta-arrestin luminescence, antagonist mode; stronger effect = lower value. max response, negative = inhibition, %. actives 2.5% (n = 360,000); in the data active = max response below about -50%; inconclusive = no clear call, values can overlap the other calls
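Cells plated overnight at 1500 cells/well, then exposed to library compounds with dopamine controls for 90 minutes at 37 degrees C. DiscoveRx reagent added for 30–60 minutes at room temperature; luminescence read, quantitative HTS format.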
PTHR1 ag: activates the human parathyroid hormone receptor PTHR1 | actives 0.075% (n = 410,000) | Potency, µM (series often up to 115 µM), actives largely listed as activators | Q03431 | AID 743266 | HEK293 GP2 PTHR1 cells, GloSensor cAMP luminescence, 1 h; note: nearly all actives have a fitted effect of over 55% in size
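HEK-293-derived GP2 cells expressing PTHR1 and a GloSensor cAMP reporter, 3,000/well, plated overnight, given luciferin plus IBMX (each 0.5 mM as added) for 1 h at 37 °C, then compound for 1 h at 37 °C. Luminescence was read after 15 min at room temperature.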
Large screens that a line does not name were inactive; ! = not confirmed by another sample. Unless noted, calls come from the whole dose curve; as a rule, active = well fitted curve in the direction sought with a large enough effect; inconclusive = small, poorly fitted or top-dose-only effect, or another doubt; inactive = no such curve, though single readings can be large; an effect the other way counts as inactive or inconclusive.

Cc1ccc(CSc2nnc(-c3ccco3)o2)cc1	BRCA1 expr up 5µM
CC1(C)Oc2ccc3ccc(=O)oc3c2[C@@H](O)[C@@H]1O	D3 ag 87
CCCOc1ccccc1C(=O)N1CCCCC1CCN1CCOCC1 (stereo not given)	none (no result: BRCA1 expr up, B2AR arrestin, D3 antag)
COc1ccc(C)cc1NC(=O)CCNS(=O)(=O)c1cccc(C(F)(F)F)c1	none
CCOc1ccc(C2C(C(=O)O)CCC(=O)N2C2CCCCC2)cc1 (stereo not given)	none
CCCOc1ccc(C(=O)Nc2ccc3c(c2)OCO3)cc1	BRCA1 expr up 3.2µM
COc1ccccc1NC(=O)CSc1nc2c(oc3ccccc32)c(=O)n1C	D3 ag 31
Cc1ccc(NC(=O)c2nnn(-c3ccc4c(c3)OCCO4)c2N)cc1	BRCA1 expr up 5.6µM
O=C(NCc1ccncc1)[C@@H]1CCCN1C(=O)[C@H]1CCCN1C(=O)c1cccc2ccccc12	none (no result: B2AR arrestin, RGS4 inhibitor)
Cc1ccc(Nc2nc(N)nc(CSC(=S)N3CCOCC3)n2)cc1	BRCA1 expr up 5.01µM
Nc1ccc[n+](CC(=O)c2ccc(F)cc2)c1	none (no result: D3 ag, B2AR arrestin, RGS4 inhibitor, D3 antag, PTHR1 ag)
CC(C)NCC(O)c1ccc(O)c(O)c1 (stereo not given)	D3 ag 39!, RGS4 inhibitor inconclusive, PTHR1 ag inconclusive (no result: B2AR arrestin)
O=C(NCCN1CCN(c2ccccc2)CC1)C1(S(=O)(=O)c2ccc(Cl)cc2)CC1	D3 antag -53
COc1ccccc1Cc1c(C(C)(C)C)nc2ccc(C)cn12	none (no result: B2AR arrestin, RGS4 inhibitor)
CCOC(=O)C1=CC[C@@H](c2ccccc2C(F)(F)F)N(S(=O)(=O)c2ccc(C)cc2)[C@H]1c1ccc(C#N)cc1	none (no result: B2AR arrestin, RGS4 inhibitor)
O=C(NCCc1c[nH]c2ccccc12)/C(=C\c1cccnc1)NC(=O)c1ccccc1Br	none
C[C@H](NC(=O)[C@H](Cc1ccccc1)n1c(=O)[nH]c2ccccc2c1=O)C(=O)N1CCC(C(=O)O)CC1	D3 ag 36.4
Cc1noc(C)c1COc1ccccc1C(=O)NCCc1ccc(S(N)(=O)=O)cc1	none
CC(C)(C)c1ccc(OCCCNC2CCCC2)cc1	D3 antag inconclusive
c1ccc(CN2CCc3[nH]c4ccccc4c3C2)cc1	D3 antag -97 (no result: B2AR arrestin)
CCOc1ccc(N=C(/C(C(=O)C(=O)N2CCOCC2)=C(/O)c2ccccc2)c2ccccc2)cc1	BRCA1 expr up 11.2µM
O=C(NCc1cc(Cl)cc(Cl)c1)c1ccc2sc([C@@H]3O[C@H](CO)[C@H](O)[C@H](O)[C@H]3O)nc2c1	none (no result: B2AR arrestin, RGS4 inhibitor)
COc1ccc(-c2coc3cc(O[C@@H]4O[C@H](CO)[C@@H](O)[C@H](O)[C@H]4O)c(OC)cc3c2=O)cc1	BRCA1 expr up 11µM
CCCn1cnc2cc(NCc3ccc(Br)cc3)ccc21	none
CCOC(=O)N1CCC(NCCNC(=O)c2cccc(F)c2)CC1	D3 antag -112
CCOC(=O)C1=CCC(c2cccc3ccccc23)N(S(=O)(=O)c2ccc(C)cc2)C1 (stereo not given)	none (no result: B2AR arrestin, RGS4 inhibitor)
CC(=O)c1sc(NC(=O)c2ccccc2F)nc1-c1ccccc1	BRCA1 expr up 2µM
C#CCOCCOCCOCCNc1nc(N2CCN(C(=O)CCCCCCCCCCNC(=O)[C@@H](CCC(=O)O)n3cc(CCCCCN)nn3)CC2)nc(N2CCN(C(=O)CCCCCCCCCCNC(=O)[C@H]([C@@H](C)CC)n3cc(CCCCCN)nn3)CC2)n1	D3 ag 35
CCN(CC)c1ccc(CNc2ccc3c(c2)ncn3CC)cc1	none
COc1cc(C(C)=O)ccc1OCC(=O)N1CCC(Cc2ccccc2)CC1	none (no result: B2AR arrestin, RGS4 inhibitor)
CC(C)CCN(C(=O)CCCSc1nc2ccccc2[nH]1)c1c(N)n(Cc2ccccc2)c(=O)[nH]c1=O	none
N#Cc1c(-c2cccs2)nc(SCc2ccc(Cl)cc2)[nH]c1=O	RGS4 inhibitor inconclusive
COc1ccc(S(=O)(=O)N2CCC3CC2c2c(-c4ccc(C(F)(F)F)cc4)cccc23)cc1 (stereo not given)	D3 ag 52 (no result: B2AR arrestin, RGS4 inhibitor)
Cc1ccc(-c2nnc(N3CCCCC3)c3ccccc23)cc1S(=O)(=O)N1CCN(C)CC1	D3 antag -83
C=C1C(=O)c2sccc2C(c2ccc(OC)c(OC)c2)C1COC(C)=O (stereo not given)	RGS4 inhibitor inconclusive, D3 antag -116 (no result: B2AR arrestin)
C=CCC[C@@H](Cc1ccc(F)cc1)C(=O)OC[C@@H](NC(=O)[C@@H](CC=C)CC(=O)N[C@H](CO)Cc1ccccc1)C(C)(C)C	D3 antag -63
Cc1cc2c(cc1[N+](=O)[O-])NC(CNC(C)C)CC2 (stereo not given)	D3 antag -83
COC(=O)C(C)Oc1ccc(Cl)c(CN2OCC(C)(C)C2=O)c1 (stereo not given)	none (no result: B2AR arrestin)
O=c1oc(-c2ccco2)nc2ccccc12	D3 antag -57
O=C(CSc1ccc2ccccc2c1)NCCc1ccc(O)c(O)c1	D3 ag 68.6
C[C@@H]1CN([C@@H](C)CO)C(=O)c2c(c3ccccc3n2C)-c2ccccc2CO[C@H]1CN(C)C(=O)[C@H](Cc1ccccc1)N(C)C	none (no result: B2AR arrestin, RGS4 inhibitor)
COc1cccc2oc3cc(C#Cc4ccccn4)ccc3c(=O)c12	BRCA1 expr up 8.9µM
Cc1ccc(C(=O)N/C(=C/c2ccc(N(C)C)cc2)C(=O)NCC2CCCO2)cc1 (stereo not given)	D3 ag 35
O=C(CSc1nc2ccccc2[nH]1)N/N=C/c1ccco1	none
Cc1cc(Nc2ccccc2)nc(NCc2ccccc2)n1	D3 antag inconclusive
Cc1ccc(S(=O)(=O)Cn2nnnc2C(C(C)C)N2CCN(Cc3ccco3)CC2)cc1 (stereo not given)	D3 antag -59
COCc1ccc(CN2CCCC(CCC(=O)NCc3cccc(OC)c3)C2)o1 (stereo not given)	none
CCN(CC)C(=O)C1=C(C)N(Cc2ccccc2)C(=O)C(CC(=O)NCc2cccs2)C1 (stereo not given)	none (no result: B2AR arrestin, RGS4 inhibitor)
C=C(C)C1CC=C(CN2CCC(C(=O)OCC)CC2)CC1 (stereo not given)	D3 antag -61
COc1cc2nc(N3CCCCC3)nc(NC3CCN(C)CC3)c2cc1OC	none (no result: D3 ag, B2AR arrestin, RGS4 inhibitor, D3 antag, PTHR1 ag)
CCN(C(=O)c1noc2c1COc1ccc(C)cc1-2)c1cccc(C)c1	none (no result: B2AR arrestin, D3 antag)
COc1ccc(C(CNC(=O)c2ccc(Cl)c(NC(=O)c3cccs3)c2)N2CCCC2)cc1 (stereo not given)	D3 antag -68.4
CS(=O)(=O)c1ccc2nc(NC(=O)c3cccc([N+](=O)[O-])c3)sc2c1	BRCA1 expr up 5.6µM
O=C(CSc1nnc(CNC(=O)c2ccc(F)cc2)o1)NCc1ccc2c(c1)OCO2	none
CCN1CCCC1CNC(=O)c1ccc2c(c1)NC(=O)/C(=C\c1ccc(OC)c(OC)c1)S2 (stereo not given)	RGS4 inhibitor inconclusive
CN1CCC[C@H]1CCNc1ccc2c(=O)c3ccccc3n(C)c2c1	BRCA1 expr up inconclusive, RGS4 inhibitor inconclusive (no result: B2AR arrestin)

Assay outcomes deposited in PubChem by National Center for Advancing Translational Sciences (NCATS).
